The sample as a whole holds a higher share of hits than the screen did.
APE1 inh-1: blocks human APE1 abasic DNA cleavage. recombinant APE1, TAMRA/BHQ-2 abasic DNA cleavage fluorescence. P27695. 350,000 compounds, 0.35% hits. Potency, µM (titrated, usually from 65.8 µM), most hits filed as inhibitors; note: nearly all actives have a fitted effect of over 55% in size
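Enzyme (0.75 nM final) and test compound are incubated 15 min at room temperature before adding 50 nM quenched THF abasic-site duplex. Cleavage dequenches TAMRA, followed at 525/598 nm over three reads one minute apart.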
KDM4E inh: inhibitors of human JMJD2E histone demethylase | JMJD2E catalytic domain, FDH-coupled NADH fluorescence (FDH is formaldehyde dehydrogenase) | Potency, µM (doses to about 57.1 µM), most hits filed as inhibitors | 230,000 compounds, 1.6% hits; active = well fitted inhibition curve with a large enough effect, not every such curve was filed as active; inconclusive = small, poorly fitted or top-dose-only effect, or another doubt; inactive = no such curve, though single readings can be large or run the other way; note: nearly all actives have a fitted effect of over 50% in size
RECQ1 inh-1: inhibitors of human RECQ1 DNA helicase; P46063; RECQ1 DNA unwinding, red fluorescence kinetic read; Potency, µM (doses to about 57.3 µM), usual class: inhibitors; 240,000 compounds, 0.54% hits; note: nearly all actives have a fitted effect of over 30% in size
Target sequence (P46063 whole entry, looked up): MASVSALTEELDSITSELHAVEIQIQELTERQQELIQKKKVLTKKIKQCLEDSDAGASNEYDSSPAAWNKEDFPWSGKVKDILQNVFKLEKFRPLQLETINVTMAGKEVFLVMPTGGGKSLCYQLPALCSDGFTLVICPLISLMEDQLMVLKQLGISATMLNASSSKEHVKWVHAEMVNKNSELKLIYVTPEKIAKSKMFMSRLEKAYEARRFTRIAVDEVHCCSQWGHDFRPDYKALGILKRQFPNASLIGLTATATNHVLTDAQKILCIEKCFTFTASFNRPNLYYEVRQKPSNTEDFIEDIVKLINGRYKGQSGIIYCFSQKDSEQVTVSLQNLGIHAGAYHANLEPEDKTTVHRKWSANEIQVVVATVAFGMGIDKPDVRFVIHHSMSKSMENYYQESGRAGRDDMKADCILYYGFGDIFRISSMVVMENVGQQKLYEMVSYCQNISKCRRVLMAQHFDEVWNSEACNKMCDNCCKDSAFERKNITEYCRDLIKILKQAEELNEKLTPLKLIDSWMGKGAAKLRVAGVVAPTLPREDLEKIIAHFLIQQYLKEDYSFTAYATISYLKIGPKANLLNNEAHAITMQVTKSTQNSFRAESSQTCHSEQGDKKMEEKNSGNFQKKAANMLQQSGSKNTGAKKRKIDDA
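RECQ1T1 50 nM; forked duplex (20 bp + 30-nt ss tails) 200 nM, ATP 2 mM final; pH 8.0, 2 mM MgCl2, 2.5 ug/ml poly(dI-dC); 15 min compound preincubation; discontinuous kinetic read over 2 h at RT.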
BLM helicase inh: blocks DNA unwinding by human BLM helicase; AID 2528; 350,000 compounds, 0.2% hits; recombinant BLM DNA unwinding, fluorescence dequenching; Potency, µM (doses to about 56.1 µM), usual class: inhibitors; note: nearly all actives have a fitted effect of over 35% in size
PKM2 act: increases activity of human pyruvate kinase M2; 260,000 compounds, 0.34% hits; P14618; purified PKM2, Kinase-Glo ATP luminescence, activation; response scale: 0% is enzyme alone, no compound; Potency, µM (highest dose often 57.5 µM), usual class: activators; AID 1631; note: nearly all actives have a fitted effect of over 55% in size
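Purified hPK-M2 (>95% pure) converted ADP (0.1 mM final) to ATP with 0.5 mM PEP in 50 mM imidazole pH7.2, KCl, MgCl2, Tween 20, BSA; 1 h at room temperature. ATP detected by Kinase-Glo luminescence.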
APE1 dye cs: displaces fluorescent dye from DNA, flagging APE1 artifacts; shares compounds with APE1 inh-1; DNA fluorescent dye displacement counterscreen, fluorescence; Potency, µM (top dose mostly 28.5 µM), most hits filed as inhibitors; 480 compounds, 7% hits;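 note: loss of thiazole orange fluorescence as the dye is displaced from duplex DNA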
Endo IV inh: counter-screen for APE1 inhibitors: inhibitors of E. coli endonuclease IV; shares compounds with APE1 inh-1; E. coli Endo IV, fluorogenic AP-site DNA cleavage; Potency, µM (series often up to 27.1 µM), usual class: inhibitors; 560 compounds, 4% hits
APE1 inh-2: confirmation of inhibitors of human APE1 endonuclease | shares compounds with APE1 inh-1 | purified APE1, fluorogenic abasic-site DNA cleavage | Potency, µM (series often up to 57.1 µM), hits mostly inhibitors | 750 compounds, 44% hits | AID 2572; note: nearly all actives have a fitted effect of over 30% in size
APE1 FP inh: displaces DNA from human APE1 in FP assay; shares compounds with APE1 inh-1; APE1 binding to TAMRA-labelled double-stranded DNA, fluorescence polarization displacement; 480 compounds, 7% hits; Potency, µM (series often up to 28.5 µM), actives largely listed as inhibitors; AID 2573
RECQ1 inh conf: confirmation of human RECQ1 helicase inhibitors. shares compounds with RECQ1 inh-1. RECQ1 helicase DNA unwinding, fluorescence. Potency, µM (series often up to 229 µM), usual class: inhibitors. 610 compounds, 28% hits; note: nearly all actives have a fitted effect of over 45% in size
ADP FP counter: counter-screen for RECQ1 inhibitors: ADP displacement; 530 compounds, 27% hits; AID 2711; Potency, µM (top dose mostly 228 µM), actives largely listed as inhibitors; shares compounds with RECQ1 inh-1; ADP fluorescence polarization displacement counterscreen; note: nearly all actives have a fitted effect of over 45% in size
RECQ1 inh-2: confirmation of human RECQ1 helicase inhibitors; recombinant RECQ1 DNA unwinding, red fluorescence; Potency, µM (series often up to 119 µM), usual class: inhibitors; shares compounds with RECQ1 inh-1; 1,100 compounds, 15% hits; note: nearly all actives have a fitted effect of over 50% in size
A number is an active result; 0 = inactive; ? = inconclusive; - = not tested or not shown; ! = a repeat was not active; [ ] = dose if it differs, or a comment. Unless noted, calls come from the whole dose curve; as a rule, active = well fitted curve in the direction sought with a large enough effect; inconclusive = small, poorly fitted or top-dose-only effect, or another doubt; inactive = no such curve, though single readings can be large; an effect the other way counts as inactive or inconclusive.

SMILES | APE1 inh-1 | KDM4E inh | RECQ1 inh-1 | BLM helicase inh | PKM2 act | APE1 dye cs | Endo IV inh | APE1 inh-2 | APE1 FP inh | RECQ1 inh conf | ADP FP counter | RECQ1 inh-2
CCCCC1=CC2=C(c3ccco3)C(=O)C(C)(OC(=O)c3ccc(OC)cc3)C(=O)C2=CN1Cc1ccco1 (stereo not drawn) | 7.1µM | 13µM! | 6.3µM! | ? | ? | 0 | 0 | ? | 0 | - | - | 0
C=C1c2cccc(O)c2C(O)=C2C(=O)[C@@]3(O)C(O)=C(C(N)=O)C(=O)[C@@H](N(C)C)[C@@H]3[C@@H](O)[C@H]12 | - | ? | ? | 0 | - | 0 | 0 | 0 | ? | ? | 14µM | -
N#Cc1ccc(CN2CCCC3(CCN(C(=O)c4cnccn4)CC3)C2)cc1 | 0 | - | 0 | 0 | - | - | - | - | - | - | - | -
Cc1ccc(-c2oc3ccccc3c(=O)c2O)cc1 | 0 | 0 | 0 | 0 | 0 | - | - | - | - | - | - | -
CCCC[C@H](CN(N=O)[C@@H](Cc1ccccc1)CN(C)N=O)N(CCc1ccccc1)N=O | 0 | 0 | 0 | 0 | 0 | - | - | - | - | - | - | -
CSc1ccc(/C=N/NC(=O)c2cc(O)cc(O)c2)cc1 | 0 | ? | 0 | 0 | 0 | - | - | - | - | - | - | -
CCOC(=O)c1cc(-c2ccc(OC)cc2)nn1-c1ccccc1C(=O)O | 2.5µM | 0 | 7.9µM | 0 | 0 | - | - | 40µM | - | ? | 0 | ?
CCOc1ccc(N2C(=O)CC(Sc3ccccc3C(=O)O)C2=O)c([N+](=O)[O-])c1 (stereo not drawn) | 0 | 0 | 0 | 0 | ? | - | - | - | - | 0 | 0 | -
Cc1nnc(NC(=O)CCSCCC(=O)Nc2nnc(C)s2)s1 | ? | 0 | ? | 0 | ? | - | - | 40µM | - | - | - | 16µM
CCC1(CC)NC(=O)N(CC(=O)Nc2sc3c(c2C(N)=O)CCC3)C1=O | 18µM | ? | 22µM | 0 | 0 | 0 | ? | ? | ? | 45µM | ? | ?
O=C(/C=C/c1ccc(O)c(O)c1)OC1C(O)CC(OC(=O)/C=C/c2ccc(O)c(O)c2)(C(=O)O)CC1O (stereo not drawn) | ? | 3.2µM | 0 | 0 | ? | 0 | 0 | 0 | ? | 0 | 0 | -
CC1(OC(=O)c2cccs2)C(=O)C=C2C=C3CCCN3C=C2C1=O (stereo not drawn) | 8.9µM | 5.6µM | 25µM | 22µM | 0[11.5 µM] | 0 | 0 | ? | 0 | 35µM | 35µM | ?
COC(=O)c1ccccc1NC(=O)c1noc2c1CCC2 | ? | 0 | ? | ? | 0 | ? | 0 | 11µM | ? | - | - | ?
Nc1cc2nc[nH]c2cc1N | 0 | ? | 1.8µM | ? | 0 | - | - | ? | - | 0 | ? | -
CO[C@H]1COC(=O)[C@H](C)COC(=O)[C@H](C)NC(=O)C/C=C\[C@H]1C | ? | - | 0[11.5 µM] | 0[12.4 µM] | - | - | - | - | - | - | - | -
CCN(CC)c1ccc(C=Nc2ccc(C)cc2C)c(O)c1 | 0 | 0 | 0 | 0 | 0 | - | - | - | - | - | - | -
O=C(CCCN1C(=O)c2cccnc2Oc2ccc(Cl)cc21)NCc1ccccc1F | - | - | - | 0 | - | - | - | - | - | - | - | -
Cc1c(Cl)cccc1N=Cc1ccc([N+](=O)[O-])s1 | ? | 22µM | ? | 0 | 0 | ? | 0 | 0 | 0 | - | - | ?
COc1ccc(-c2cc(C(=O)NN)n(-c3ccccc3)n2)cc1 | 0 | 0 | 0 | 0 | 0 | - | - | - | - | - | - | -
Cc1ccc(S(=O)(=O)Nc2csc(C)c2C(=O)O)cc1 | 11µM | 0 | ? | 0 | 0 | 0 | 0 | ? | ? | - | - | ?
COC(=O)C(C)Oc1ccc2c(c1)O/C(=C\c1ccco1)C2=O (stereo not drawn) | 0 | - | - | 0 | - | - | - | - | - | - | - | -
O=C1NC(=S)SC1=C1CCCC1 | 10µM | 0 | 7.9µM | ? | 0 | 0 | 0 | ? | 0 | ? | 45µM | -
CC[C@@H](C)CCCCC(=O)N[C@H](CCN)C(=O)N[C@@H](C(=O)N[C@H](CCN)C(=O)N[C@@H]1CCNC(=O)C([C@@H](C)O)NC(=O)[C@@H](CCN)NC(=O)[C@@H](CCN)NC(=O)[C@@H](CC(C)C)NC(=O)[C@@H](Cc2ccccc2)NC(=O)[C@@H](CCN)NC1=O)[C@@H](C)O (stereo partly drawn) | 0 | - | - | - | - | - | - | - | - | - | - | -
CCC(Cl)CC(Cl)C(Cl)C(Cl)C(Cl)C(C)Cl (stereo not drawn) | 0 | - | 0 | - | - | - | - | - | - | - | - | -
COc1cccc2c1NC(C(=O)O)C1CC=CC21 (stereo not drawn) | 11µM | ? | 8.9µM | 16µM | 0 | ? | 0 | 16µM | 0 | - | - | ?
SMILES | APE1 inh-1 | KDM4E inh | RECQ1 inh-1 | BLM helicase inh | PKM2 act | APE1 dye cs | Endo IV inh | APE1 inh-2 | APE1 FP inh | RECQ1 inh conf | ADP FP counter | RECQ1 inh-2
CCOC(=O)C1CCc2sc(N)c(C#N)c21 (stereo not drawn) | ? | ? | 25µM | 0 | 0 | 0 | 0 | 0 | ? | 0 | 0 | -
COc1ccc(N2Cc3cccc(C(=O)NC(C)CCc4ccco4)c3C2=O)cc1 (stereo not drawn) | 11µM | ? | 7.9µM | ? | 0 | 0 | 0 | 11µM | 0 | 35µM | 0 | 10µM
CC(C)(C)n1ncc2c(=O)n(Cc3ccc(Cl)cc3C(F)(F)F)cnc21 | 0 | - | - | - | - | - | - | - | - | - | - | -
CCN(c1ccccc1)S(=O)(=O)c1cc(C(=O)O)ccc1C | 16µM | 0 | 28µM | 0 | 0 | - | - | 32µM | - | - | - | ?
CCCn1nnc(NC(=S)NC(=O)/C=C/c2ccco2)n1 | ? | 0 | ? | 0 | 0 | - | - | - | - | - | - | 0
CC(C)(C)NC(=O)NC(=O)CSc1nnc(COc2ccccc2Cl)o1 | 0 | 0 | 0 | 0 | 0 | - | - | - | - | - | - | -

Screens as filed in PubChem.
